# Screen size: about 120,000 compounds; about 5,300 (4.4%) were called active. Another 22% or so got no clear call; they are omitted. Calls come from the whole dose curve; as a rule, active = well fitted inhibition curve with a large enough effect; inconclusive = small, poorly fitted or top-dose-only effect; inactive = no such curve, though single readings can be large or run the other way. Shown is part of a subset that was picked to be rich in actives. Where a call stands in place of a potency, no number is given.
# Assay: qHTS Primary assay for Inhibitors of Plasmodium falciparum Dd2 growth in vitro; note: nearly all actives have a fitted effect of over 65% in size
# Details: P. falciparum Dd2 growth, SYBR Green, 72 h; series mostly up to 28.9 µM
# Summary of the method: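 Readout: SYBR Green fluorescence, 485 nm excitation, 535 nm emission, after ~16 h lysis at 37C. Before that, Dd2-infected red cells (2.5% hematocrit) grew 72 h with compound, 29 uM top final concentration.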
# Potency is the fitted concentration of half-maximal effect.
row,Structure (SMILES),Potency
1,CN[C@@H](CC(C)C)C(=O)N[C@@H]1C=C(C(=O)N[C@@H](Cc2ccc(O)cc2)C(N)=O)C[C@@H](O)[C@@H]1O,inactive
2,Cc1cc(C)n(CC(=O)N2CC[C@@H]3CN(S(C)(=O)=O)[C@@H]3C2)n1,inactive
3,CCc1noc(-c2nnn3c2COC(c2ccc(OC)cc2)C3)n1 (stereo not given),inactive
4,O=C(Cc1cccs1)N1CCCCCC1c1nc(C2CC2)no1 (stereo not given),inactive
5,COc1ccccc1-c1cnc(NC(=O)c2ccc(Cl)cc2)c2c1CCO2,inactive
6,CN(Cc1ccccc1)C(=O)C1CCCN(c2cnn(Cc3ccccc3)c(=O)c2)C1 (stereo not given),inactive
7,CN1C(=O)CC[C@]2(C(=O)NCC3CCCCC3)CCCC[C@@H]12,inactive
8,CC(C)c1noc(-c2cn(C3CCN(C(=O)COc4ccc(F)cc4)CC3)nn2)n1,10 µM (active)
9,COc1cc2nc(SCC(=O)Nc3ccccc3F)n3nc(-c4ccccc4)nc3c2cc1OC,inactive
10,COc1ccc(-c2nc(C(C)C)nc3c2CN(C(=O)c2ccc(C(F)(F)F)cc2)CC3)cc1,inactive
11,O=C(CSc1nccn1-c1ccc(F)cc1)Nc1cccc2ccccc12,inactive
12,CC(C)NC(=O)Cc1ccc(N(Cc2cccc(F)c2)C(=O)c2ccco2)cc1,inactive
13,CC(C)CCN1C(=O)CC[C@]2(C(=O)N3CCN(C)CC3)CCCC[C@@H]12,11.2 µM (active)
14,CN1CC2(CCN(C(=O)c3n[nH]c(=O)c4ccccc34)CC2)CC1C(=O)N1CCOCC1 (stereo not given),inactive
15,CC(C)(C)OC(=O)N1CCC(c2c(C(=O)Nc3ccc4c(c3)OCO4)cnn2-c2ccccc2)CC1,5.01 µM (active)
16,CCCS(=O)(=O)N1CC[C@H]2C(=O)NCCCCCCN(Cc3ccncc3)[C@@H]2C1,inactive
17,Oc1ccccc1CN1C[C@H](O)C[C@H]1c1nc(Cc2ccc(F)cc2Cl)no1,inactive
18,O=C1Cc2c(-c3ccc(Oc4ccccc4)cc3)n[nH]c2CN1CCc1ccncc1,11.2 µM (active)
19,CNC(=O)[C@H]1C[C@H](Oc2ccccc2)CN1C(=O)c1ccccc1,inactive
20,COC(=O)c1ccccc1NC(=O)C(Cc1ccccc1)N1Cc2ccccc2C1=O (stereo not given),inactive
21,O=C(NCCC1CCN(C(=O)Nc2ccc(F)cc2F)CC1)c1cccs1,inactive
22,Cc1cc(C[C@@H]2COC[C@@H]2NC(=O)c2ccc3nc(C)[nH]c3c2)on1,inactive
23,O=C(CCCN1C(=O)C(c2ccccc2)Oc2cccnc21)NCCc1noc(-c2ccncc2)n1 (stereo not given),inactive
24,COc1ccc(-c2nc(C3CC3)nc3c2CCN([S+](=O)([O-])c2ccccc2)CC3)cc1,7.94 µM (active)
25,O=C(NC1CCCC1)N1CC2CC(C1)[C@H]1CCCC(=O)N1C2 (stereo not given in full),inactive
26,CCOC(=O)c1ccc(N2C(=O)c3[nH]nc(-c4ccccc4)c3C2c2ccc(C(C)C)cc2)cc1 (stereo not given),7.94 µM (active)
27,O=C(c1ccccn1)N1CCC2(CNS(=O)(=O)c3cnccc3O2)C1 (stereo not given),inactive
28,Cc1cc(C)cc(C(=O)N2CC(c3nnc(-c4ccncc4)o3)C3(CCOCC3)C2)c1 (stereo not given),inactive
29,COc1cccc(N2C(=O)NC(=NC3CCCCC3)C23CCN(CC2CC2)CC3)c1,inactive
30,CCOc1ccccc1CNC(=O)c1ccc(-n2c(C)cc3c2CCC(C)C3)cc1 (stereo not given),12.6 µM (active)

# From PubChem BioAssay AID1347417 (National Center for Advancing Translational Sciences (NCATS), 2020)
